Screening data from PubChem BioAssay.
Only some compounds are listed: those with a hit (about 19% of all), similar ones and a draw of the others.
IL1B secr inh: blocks inflammasome-driven IL-1 beta release | THP-1 LPS/ATP IL-1B secretion, AlphaLISA, 16 h; stronger effect = lower value | activity change, % at 57.5 µM | 4.7% of 360,000 active | AID 743279; in the data active means activity change below about -50%; inconclusive means mostly about -30% to -49%
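THP-1 cells pretreated 1 hr with compounds (up to 57.5 uM final), then stimulated with LPS (250 ng/mL final) plus ATP (1.25 mM final); secreted IL-1B measured by AlphaLISA after 16 hr, decreased signal indicating inhibition.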
DT40 TDP1 no CPT: qHTS for Inhibitors of human tyrosyl-DNA phosphodiesterase 1 (TDP1): qHTS in cells in absence of CPT | DT40 Tdp1-/- hTDP1 cells, no CPT, ATP luminescence, 48 h | Potency, µM (series often up to 46.2 µM), inactives show at the top dose activity change, negative = growth inhibition, actives largely listed as inhibitors | 15% of 420,000 active; further: potency means the concentration at half of the fitted maximal effect; nearly all actives have a fitted effect of over 55% in size
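Chicken DT40 Tdp1-/- cells complemented with human TDP1, screened without camptothecin (DMSO vehicle only), 400 cells/well. Compounds pin-transferred, cells incubated at 37 °C for at least 48 hr. Growth read as ATP-dependent luminescence (CellTiter-Glo, 30 min at RT).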
TDP1 cell CPT: growth inhibition of DT40 Tdp1-/-;hTDP1 cells with camptothecin (screen for TDP1 inhibitors); 12% of 420,000 active; Potency, µM (doses to about 46.2 µM), without a hit: at the highest dose activity change, negative = growth inhibition, most hits filed as inhibitors; chicken DT40 Tdp1-/-;hTDP1 cells + 20 nM CPT, ATP luminescence, 48 h; further: potency means the concentration at half of the fitted maximal effect; nearly all actives have a fitted effect of over 55% in size
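Cell growth measured by CellTiter-Glo luminescence after a minimum 48 h, 37 C compound exposure with 20 nM CPT in Tdp1-knockout DT40 cells stably expressing hTDP1, seeded 400/well; qHTS titration format.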
HT1080-NT tox: kills 2HG-producing HT-1080-NT fibrosarcoma cells; HT-1080-NT fibrosarcoma viability, CellTiter-Glo ATP luminescence, 48 h; Potency, µM (doses to about 46.1 µM), for inactives: at the highest dose activity, negative = less viability, most hits filed as cytotoxic; 1.6% of 360,000 active; AID 686970;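 further: NT is the 2HG producing partner of a matched IDH1 knockdown line; potency means the concentration at half of the fitted maximal effect; 0% = DMSO-treated cells and -100% = media-only wells without cells; nearly all actives have a fitted effect of over 55% in size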
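750 cells/well, RPMI + 5% FBS; 2 h settle, compound pin-transfer, 48 h at 37 degrees C. CellTiter-Glo 10 min RT, luminescence. Normalized to DMSO and media-only wells.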
HT1080 IDH1KD tx: HT-1080 IDH1 knockdown cell toxicity (counter line). HT-1080 IDH1 knockdown viability, ATP luminescence, 48 h. Potency, µM (series often up to 46.1 µM), without a hit: at the highest dose activity, negative = toxicity, actives largely listed as cytotoxic. 2% of 360,000 active. AID 686971;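 further: potency means the concentration at half of the fitted maximal effect; 0% = DMSO wells and -100% = cell-free medium wells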
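Luminescent ATP read-out (CellTiter-Glo, 10 min at room temperature) after 48 h compound exposure at 37 °C gave viability of IDH1-knockdown HT-1080 cells. Activity was normalised to DMSO and cell-free wells, then fitted as concentration-response curves.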
ELG1 repair inh: ELG1-dependent DNA repair inhibition; AID 504467; HEK293T ELG1-luciferase reporter, luminescence, 16 h; DNA damage induced by 5-fluorouridine; Potency, µM (titrated, usually from 46.1 µM), for the others: top-dose activity change, negative = inhibition, usual class: inhibitors; 2.3% of 330,000 active; further: potency means the concentration at half of the fitted maximal effect; nearly all actives have a fitted effect of over 55% in size
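Reporter activity after DNA damage by 5-fluorouridine is monitored. Compound-treated cells incubate 16 hr at 37 °C, then ONE-Glo is added for 30 min before luminescence reading.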
Numbers without * were called inactive; ? = inconclusive; nt = no result shown; [ ] = remark or other dose. Unless noted, the call rests on the fitted dose curve; in most records, active means well fitted curve in the direction sought with a large enough effect; inconclusive means small, poorly fitted or top-dose-only effect, or another doubt; inactive means no such curve, though single readings can be large; an effect the other way counts as inactive or inconclusive. Unless noted, on the % scale 0 is the no-effect control and ±100 the full control effect.

SMILES	IL1B secr inh	DT40 TDP1 no CPT	TDP1 cell CPT	HT1080-NT tox	HT1080 IDH1KD tx	ELG1 repair inh
COc1ccc(N2CCN(C(=O)CSc3nc4ccccc4nc3Cc3ccc(Cl)cc3)CC2)cc1	nt	?	21µM*	nt	nt	nt
O=C1C=CC(=Nc2ccc3c(c2)C(=O)c2ccccc2-3)O1	-2	-15%	-5%	3%	4%	nt
CCC(=O)/C=C1/Sc2ccc(OC)cc2N1CCO	0	?	?	12%	7%	1%
CCN(CC)CCNCC(O)(c1ccc(Cl)cc1)c1ccc(Cl)cc1	-87*	16µM*	?	21µM*	21µM*	7%
O=C(Nc1cccc(C(F)(F)F)c1)c1sc(Cl)nc1C(F)(F)F	-103*	10µM*	16µM*	-2%	-5%	?
CCc1cc(=O)oc2c3c(cc(OCC(=O)NCc4ccncc4)c12)OC(C)(C)CC3	-25	21µM*	16µM*	-3%	-16%	-6%
COc1ccc(NC(=O)CCCn2cnc3ccccc3c2=O)cc1	-5	-4%	10%	0%	-7%	13%
COc1ccc(C(=O)NN2CCOCC2)cc1	0	3%	5%	20%	26%	10%
CCOc1cccc(C2C=C(c3ccc4c(c3)OCO4)NC(c3ccc(Br)cc3)N2)c1O (stereo unspecified)	nt	16µM*	?	nt	nt	nt
COc1cccc(CNc2ccc3[nH]c(=O)[nH]c3c2)c1OCc1ccc(F)cc1	-27	?	-5%	-28%	1%	?
CCOc1ccc(/C=C/c2ccc3ccccc3n2)cc1OCC	nt	2.5µM*	2.8µM*	nt	nt	nt
C[C@H](CO)N1C[C@H](C)[C@@H](CN(C)C(=O)Nc2ccc(C(F)(F)F)cc2)Oc2c(NC(=O)c3ccncc3)cccc2C1=O	19	-26%	15%	2%	4%	5%
CCc1nc2ccc(C(=O)NCc3ccc4c(c3)OCO4)cn2c1N(CCC(C)C)CCN(C)C	-22	?	21µM*	21µM*	?	nt
c1ccc(-c2ccccc2OCCOCCN2CCCCC2)cc1	?	?	23µM*	-2%	1%	-12%
Cc1cc(C)c2sc(N(CCN(C)C)C(=O)CCS(=O)(=O)c3ccccc3)nc2c1	-14	18µM*	23µM*	-12%	-6%	-5%
COc1ccc(Cl)cc1C(=O)NCCS(=O)(=O)N1CCN(c2ccccc2OC)CC1	nt	18µM*	?	nt	nt	nt
CN(CCCOc1ccccc1Br)Cc1ccccc1	0	?	-17%	-9%	-13%	-10%
Cc1nc(N)nc(N)c1CCCc1ccc(Cl)c(Cl)c1	-104*	2.6µM*	10µM*	8.2µM*	1.2µM*	nt
CCCN(CCC)CCNC(=O)c1cc2c(=O)n(C)c3ccccc3c2n1C	-63*	18µM*	?	-13%	-15%	?
CCc1ccc(CNC(=O)c2ccc(-c3nc(CS(=O)(=O)c4ccccc4)c(C)o3)cc2)cc1	nt	?	15µM*	nt	nt	nt
Cc1ccc([C@H]2C[C@H](n3cc(COC(=O)c4ccccc4)nn3)[C@@H](O)CN2CC2CCCCC2)cc1	5	21µM*	?	9%	10%	nt
CN(C)CCCNS(=O)(=O)c1ccc(Cl)s1	-22	-15%	15%	6%	6%	-4%
Cc1ccc(S(=O)(=O)N2CCOCC2)cc1C(=O)Nc1ccc(N2CCCCCC2)cc1	-53*	4.6µM*	4.6µM*	-14%	?	-1%
N#Cc1ccc(OCC(=O)NNC(=S)NC(=O)C2CC2)cc1	15	21µM*	?	1%	-19%	5%
COc1ncc2nc(-c3ccc(Cl)cc3)c(=O)n(CCC#N)c2n1	nt	2%	22%	nt	nt	nt
SMILES	IL1B secr inh	DT40 TDP1 no CPT	TDP1 cell CPT	HT1080-NT tox	HT1080 IDH1KD tx	ELG1 repair inh
CCC(=O)Nc1ccc(C(=O)Cn2ncc(Cl)c(Cl)c2=O)cc1	-96*	6.5µM*	5.2µM*	0%	?	?
CCC(C)(C)n1nnnc1C(c1cccs1)N1CCCCC1 (stereo unspecified)	-6	18µM*	?	-11%	0%	-1%
CC(C)(C)OC(=O)NCc1n[nH]c(=S)n1C1CC1	8	0%	4%	13%	14%	?
Cc1ccccc1Cn1c(=O)c2c(nc3n2CCCN3Cc2ccccc2)n(C)c1=O	-1	?	21µM*	-7%	-14%	nt
CCN(CC)CCNC(=O)c1ccc2c(=O)n(C3CCCC3)c(=S)[nH]c2c1	6	-29%	?	?	20µM*	?
CCCCCCCCCCCCCC(=O)OC(C)C	nt	-3%	3%	nt	nt	nt
CC1CCCN(C(=O)c2ccc(NS(=O)(=O)c3cccc([N+](=O)[O-])c3)cc2)C1 (stereo unspecified)	16	?	-27%	-6%	0%	-8%
CCOc1cc2[nH]c(=O)n(CCCCC(=O)N3CCN(c4ccccc4OC)CC3)c(=O)c2cc1OCC	nt	9.2µM*	13µM*	nt	nt	nt
COc1ccc2nc(NC(=O)c3cc(=O)c4ccccc4o3)sc2c1	nt	-25%	-2%	nt	nt	nt
COc1cc(/C=N\NC(=O)c2ccc(Cl)cc2)ccc1Oc1ccc([N+](=O)[O-])cn1	-16	-20%	-4%	-13%	-14%	?
COc1ccccc1CNC(=O)COc1cc2c(c3oc(=O)cc(C)c13)CCC(C)(C)O2	-61*	23µM*	23µM*	-1%	-14%	?
Cn1c(=O)c(C(=O)Nc2ncccc2O)c(O)c2ccccc21	9	?	-22%	?	?	?
